Data taken from PubChem BioAssay (NCATS).

The molecules below were run against Lysosomal acid glucosylceramidase (Homo sapiens) (UniProt P04062) (assay: Glucocerebrosidase-p2 (AID 348)). Conditions: purified GBA, blue fluorogenic substrate, 40 min; in the data active means potency below about 10 µM; inactive means the rest.
In short: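 Normal human glucocerebrosidase (0.2 nM) with blue fluorogenic substrate (80 uM final) in citrate/phosphate pH 5.9 with 10mM sodium taurocholate, 0.01% tween-20; 40 min RT, NaOH/glycine stop; fluorescence Ex 365/Em 440; AC50 from a titration from 0.6 nM upwards.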
Potency means the concentration at half of the fitted maximal effect.

Chain of Lysosomal acid glucosylceramidase (Homo sapiens) (P04062 whole entry, looked up): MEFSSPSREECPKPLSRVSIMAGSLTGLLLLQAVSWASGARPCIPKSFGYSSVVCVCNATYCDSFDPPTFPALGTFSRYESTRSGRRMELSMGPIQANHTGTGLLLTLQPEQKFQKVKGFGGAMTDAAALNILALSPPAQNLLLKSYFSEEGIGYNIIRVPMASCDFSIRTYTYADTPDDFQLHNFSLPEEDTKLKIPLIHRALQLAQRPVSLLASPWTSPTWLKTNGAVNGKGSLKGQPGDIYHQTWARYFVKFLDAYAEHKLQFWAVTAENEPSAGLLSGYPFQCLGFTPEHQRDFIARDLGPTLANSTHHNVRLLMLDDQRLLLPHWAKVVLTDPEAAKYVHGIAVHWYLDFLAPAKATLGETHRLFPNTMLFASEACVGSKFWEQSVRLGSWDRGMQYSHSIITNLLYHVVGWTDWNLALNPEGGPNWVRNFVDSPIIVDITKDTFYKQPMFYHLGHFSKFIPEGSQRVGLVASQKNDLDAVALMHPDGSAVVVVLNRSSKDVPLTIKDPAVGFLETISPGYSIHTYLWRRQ

Potency, inactive:
COCCn1c(=O)c(-c2ccc(OC)cc2)nc2cnc(Nc3ccccc3)nc21 > 11.4 µM, CN(C)Cc1ccccc1-c1cncnc1Nc1ccc(F)cc1 > 11.4 µM, N#Cc1cccc(NC(=O)N2CC3(CCN(C(=O)c4cnccn4)CC3)C2)c1 > 11.4 µM, COc1ccc(C(=O)N2CCC3(CCCN(c4ccc(-c5ccccc5)cc4)C3)CC2)cc1 > 11.4 µM, N#CCCn1c(=O)cnc2cnc(Nc3ccccc3)nc21 > 11.4 µM, O=C(c1ccncc1)N1CCC[C@@]2(CCN(Cc3cc(C(F)(F)F)cc(C(F)(F)F)c3)C2)C1 > 11.4 µM, Cn1cccc1C(=O)N1CCC[C@@]2(CCN(c3cccc(-c4ccccc4)c3)C2)C1 > 11.4 µM, N#Cc1ccc(CN2CCC3(CC2)CCN(C(=O)c2cnccn2)CC3)cc1 > 11.4 µM, CCNc1ncc2nc(-c3cccs3)c(=O)n(-c3ccc(OC)cc3)c2n1 > 11.4 µM, c1cncc(-c2nc(NCCN3CCOCC3)c3ccccc3n2)c1 > 11.4 µM, O=C(Nc1cccc(F)c1)N1CCC2(CC1)CCN(C(=O)c1ccncc1)CC2 > 11.4 µM, O=C(Oc1ccccc1)N1CCC[C@@]2(CCN(c3ccccc3)C2)C1 > 11.4 µM, CC(=O)N1CCC2(CC1)CCN(c1ccccc1)CC2 > 11.4 µM, O=C(c1ccco1)N1CCC2(CCCN(c3cccc(-c4ccccc4)c3)C2)CC1 > 11.4 µM, O=C(Oc1ccccc1)N1CCC2(CC1)CCN(c1ccccn1)CC2 > 11.4 µM, O=C(c1csnn1)N1CCC2(CCCN(c3ccccn3)C2)CC1 > 11.4 µM, Cc1cccc(CNc2cc(-c3ccccc3C)ncn2)c1 > 11.4 µM, O=S(=O)(c1ccccc1)N1CCC2(CCCN(Cc3ccccc3)C2)CC1 > 11.4 µM, COc1ccc(C(=O)N2CCC3(CCCN(c4ccncc4)C3)CC2)cc1 > 11.4 µM, O=C(c1ccncc1)N1CCC2(CCN(Cc3cc(C(F)(F)F)cc(C(F)(F)F)c3)CC2)CC1 > 11.4 µM, O=c1c(CCc2ccccc2)nc2cnc(Nc3ccccc3)nc2n1Cc1cccs1 > 11.4 µM, O=S(=O)(c1ccccc1)N1CCC2(CCCN(c3ccccc3)C2)CC1 > 11.4 µM, Cc1noc(C)c1C(=O)N1CCC2(CCCN(c3ccccn3)C2)CC1 > 11.4 µM, Cn1cccc1C(=O)N1CCC2(CCCN(Cc3nccs3)C2)CC1 > 11.4 µM, O=C(c1ccco1)N1CCC2(CCN(Cc3cc(C(F)(F)F)cc(C(F)(F)F)c3)CC2)CC1 > 11.4 µM, Cn1cccc1C(=O)N1CCC2(CCCN(C(=O)Nc3cccc(C#N)c3)C2)CC1 > 11.4 µM, CC(=O)N1CCC2(CCN(Cc3ccc(C#N)cc3)CC2)CC1 > 11.4 µM, O=C(c1ccncc1)N1CCC2(CCCN(c3ncccn3)C2)CC1 > 11.4 µM, O=C(c1cnccn1)N1CCC2(CCCN(c3ccncc3)C2)CC1 > 11.4 µM, N#CCCn1c(=O)c(-c2cccs2)nc2cnc(Oc3ccccc3)nc21 > 11.4 µM, O=C(c1cccc(F)c1)N1CCC2(CC1)CCN(c1ccccn1)CC2 > 11.4 µM, O=C(Nc1cccc(F)c1)N1CC2(CCN(C(=O)c3ccncc3)CC2)C1 > 11.4 µM, O=C(c1ccco1)N1CCC2(CC1)CCN(c1ccccn1)CC2 > 11.4 µM, COCCn1c(=O)c(-c2cccs2)nc2cnc(OCc3ccccc3)nc21 > 11.4 µM, O=C(Nc1cccc(F)c1)N1CCCC2(CCN(C(=O)c3ccco3)CC2)C1 > 11.4 µM, O=C(Nc1ccccc1)N1CCCC2(CCN(C(=O)c3cccc(F)c3)CC2)C1 > 11.4 µM, O=C(c1cnccn1)N1CCC2(CC1)CCN(c1cccc(-c3ccccc3)c1)CC2 > 11.4 µM, O=C(c1cccc(F)c1)N1CCC2(CCCN(c3ccccc3)C2)CC1 > 11.4 µM, O=S(=O)(c1ccccc1)N1CCC2(CCCN(c3ccncc3)C2)CC1 > 11.4 µM
